Laboratory results: ChEMBL document CHEMBL3988442, “University of Dundee, Small-Polar-MMV Screening Library” (2021)
The whole screen tested about 69,000 compounds, of which about 950 (1.4%) showed an effect of 50% or more. For the sample, strong results were picked, then their nearest neighbours and some compounds at random.

tested on: Mycobacterium tuberculosis; experiment: Cornell M. t heat shock assay; format: functional, organism-based; set-up: dose or concentration left out as unconfirmed; further: in the data most compounds retested in dose-response had high values

Structure (SMILES)	Percent Effect [%]
Cc1cc(=O)[nH]c(-n2nc(C3CC3)cc2N)n1	101
Cn1c(CCC(=O)N2CCCC3(CC2)CNC(=O)O3)nc2cccnc21 (stereo not given)	-15.92
O=C(Nc1cccnc1)[C@@H]1COC[C@H]2CN(C3CCCC3)C[C@H]21.O=C(O)C(F)(F)F.O=C(O)C(F)(F)F	-37.6
Clc1ccc2cccnc2c1CN1CCCC(Cn2cncn2)C1 (stereo not given)	18.36
N#Cc1ccc(NC2CCN(c3ncccn3)CC2)cc1C(F)(F)F	101.3
CN1CCOCC2(CCCN(C(=O)Cc3ccncc3)C2)C1.O=C(O)C(F)(F)F (stereo not given)	-28.6
Cc1cnccc1CN1CC[C@H](Oc2cccc(F)c2)[C@@](C)(O)C1	101.8
O=C(O)C(F)(F)F.O=C(c1cscn1)N1CCc2ncnc(-c3cccnc3)c2CC1	-9.91
CCc1nc(N2CCCC(CCCOC)C2)c2cnn(C)c2n1 (stereo not given)	-4.574
CCCC(O)CN1CCC(=O)N(CC2CC2)Cc2cc3c(cc21)OCO3 (stereo not given)	15.68
CCN(CC)C(=O)Cn1ccc2cc(NC(=O)NC3CC3)ccc21	61.18
COc1ccc(C(CNS(=O)(=O)c2cn(C)nc2C)N2CCCC2)cc1.Cl (stereo not given)	-8.275
Cc1nccc(-c2cccc(-c3ccn(CC4CCNC4)n3)c2)n1 (stereo not given)	-11.22
COCCNS(=O)(=O)c1cccc2c1CN(C(=O)c1cnccn1)CC2	3.399
CC(=O)c1cc(CN2C[C@H]3CC[C@@H]2CN(S(=O)(=O)N(C)C)C3)cs1	-20.68
Cc1cnc(CNC(=O)[C@@]23CCO[C@@H]2CCN(c2ncccn2)C3)cn1	39.63
COc1ccccc1CN1CC(O)CN(S(=O)(=O)C(C)C)CC1=O (stereo not given)	61.24
OC(CN(Cc1ccccc1)Cc1cscn1)c1cccs1 (stereo not given)	5.463
c1cc(-c2nc(CN3CCc4c(ncn4C4CC4)C3)cs2)cs1	24.33
CO[C@H]1CN(C(=O)c2ccccn2)[C@@H]2CCCO[C@H]12.O=C(O)C(F)(F)F	0.07759
CNC(=O)CN1CCOCC2(CCCN(Cc3ccsc3)C2)C1.O=C(O)C(F)(F)F.O=C(O)C(F)(F)F (stereo not given)	-10.69
CN(CCO)Cc1cc(Cl)ccc1OCC(O)CN1CCCCCC1 (stereo not given)	54.32
Cc1nn(C)c2c(=O)n(CC(=O)NCc3ccccc3Cl)ccc12	-7.047

Structure (SMILES)	Percent Effect [%]
Cn1ccnc1-c1noc(NCc2ccccc2)n1	-11.975
O=C(CN1C(=O)CCNC1=O)N1CCOC(c2ccc(F)cc2)C1 (stereo not given)	12.93
COCC(=O)N1CCCC1c1ccnc(Nc2cnccn2)n1 (stereo not given)	-1.39
CC(OCC1CC1)C(=O)Nc1nccn1Cc1ccccc1 (stereo not given)	81.58
Cc1ccc(C(=O)N2CCC3(CC2)COC(COc2cccnc2)C3)o1.O=C(O)C(F)(F)F (stereo not given)	-31.88
Cc1noc(-c2ccc(N3CCN(Cc4ncccc4C)CC3)nc2)n1	-11.68
CCN1C[C@@H]2[C@@H](OC)CCN(S(=O)(=O)c3ccccc3)[C@@H]2C1.O=C(O)C(F)(F)F	-5.885
CC(C)COC(=O)N1CC(=O)N(CCCc2ccccc2)CC(O)C1 (stereo not given)	54.63
CN(C)S(=O)(=O)c1ccc(-c2nc(C#N)c(NC3CCCCC3)o2)o1	5.856
O=C(c1cc[nH]n1)N1CCc2ncnc(NCc3ccccn3)c2CC1	-1.441
CCc1nc(CNCC2CCCN2c2cccnn2)cs1 (stereo not given)	0.6291
Cc1ccc(C)c(-n2cc(CN3CC[C@@H](O)C3)c(-c3ccccc3)n2)c1	85.17
COCC(=O)N1CC[C@@H]2O[C@@H](C)C[C@H]2C1	-1.773
CCOC(=O)N1CCN(c2nc(CCN)nc3sc(C)c(C)c23)CC1	82.82
Cc1oncc1C(=O)NCc1cc(=O)n2c(n1)CN(CC(C)C)CCC2.O=C(O)C(F)(F)F	-11.26
CCn1cc(CN(C)S(=O)(=O)c2cnn(CC)c2C)c(C)n1	95.67
Cc1nc(-c2ccc(CNS(=O)(=O)N(C)C)cc2)ccc1C(N)=O	10.37
Cc1nc[nH]c1CN1C[C@@H]2CC[C@H](C1)N(C(=O)CCn1cncn1)C2	2.899
COC(=O)N1CCC(Nc2cccc(F)c2C#N)CC1	83.06
O=C(c1cc(COc2ccc3c(c2)OCO3)[nH]n1)N1CCSCC1	62.66
CC(N)Cc1ccccc1Sc1ccccc1.O=C(O)/C=C\C(=O)O (stereo not given)	31.83
Cc1nccc(C2CCCCN2Cc2ccccc2)n1 (stereo not given)	-13.8
Cc1cc(C)c(N(CC(O)CNCc2ccco2)S(C)(=O)=O)c(C)c1.O=C(O)c1ccccc1 (stereo not given)	18.07

Structure (SMILES)	Percent Effect [%]
CC(CNCc1ccc(Br)cc1)Oc1ccccn1.Cl (stereo not given)	-4.228
CN1CCc2nc(C3CCCCN3Cc3ccccc3Cl)ncc2C1 (stereo not given)	-4.117
CN(C(=O)C1CCOCC1)[C@@H]1CCC[C@@H](N2CCOCC2)[C@@H]1O	-10.17
CC(C)N1CCC(CNCc2c[nH]nc2C(C)(C)C)C1 (stereo not given)	82.49
COc1ccc(CNc2c(C)nn(C(C)C)c2C)cc1OC.Cl	12.96
Cn1ncc(Cl)c1C(=O)N1CCC(c2nnsc2S(C)(=O)=O)CC1	-21.53
CN(Cc1cc2n(n1)CCNC2)Cc1n[nH]c2c1CCCCC2	-10.71
Cn1cc(CN2C[C@H](Oc3ncccc3F)[C@H]3OCCC[C@H]32)cn1.O=C(O)C(F)(F)F.O=C(O)C(F)(F)F.O=C(O)C(F)(F)F	-12.51
Cc1nnc(N2CCCC3(CN(Cc4nccs4)CCO3)C2)o1.O=C(O)C(F)(F)F.O=C(O)C(F)(F)F (stereo not given)	-34.51
CN(C)C(c1ccccn1)[C@H]1CC[C@H](CNC(=O)CC2CCCC2)CC1 (stereo not given in full)	-9.462
CC(Cn1cccn1)NCc1csc(-c2ccc3c(c2)OCO3)n1 (stereo not given)	35.45
Cc1nc2sccn2c1CN(CCCN(C)C)Cc1ccccn1.O=C(O)CC(O)(CC(=O)O)C(=O)O	-0.915
Cc1nc(CN(C)C2CCN(Cc3ccc4ccccc4n3)C2)no1 (stereo not given)	86.18
NCC(c1ccc(Cl)cc1)N1CCc2sccc2C1 (stereo not given)	22.77
Cc1ccc(CN2C[C@@H]3CN(C(=O)c4cccn4C)C[C@@H]3C2)cc1.O=C(O)C(F)(F)F	-6.874
O=C(c1cocn1)N1C[C@@H]2COC[C@]2(COc2cccnc2)C1	75.2
CCCN1CCC2(CC1)CN(C(=O)c1cccnc1)c1ccc(F)cc12.O=C(O)C(F)(F)F.O=C(O)C(F)(F)F	1.02
Cc1ccc2c(c1)OCCCC2NCc1nnc2n1CCCCC2 (stereo not given)	-7.759
Cc1ccc(N2CCO[C@H]3CN(Cc4cnn(C)c4)C[C@H]32)nn1.O=C(O)C(F)(F)F.O=C(O)C(F)(F)F	3.052
CC(C)CCN1C[C@H]2C[C@H](C(=O)Nc3ccccc3)[C@@H](C1)O2.O=C(O)C(F)(F)F	-19.48
CN1CC(=O)N(c2cccc(F)c2)CC12CCN(Cc1cnn(C)c1)C2.O=C(O)C(F)(F)F.O=C(O)C(F)(F)F (stereo not given)	-4.947
Cl.O=c1c2sccc2nc2n1CCN(Cc1ccsc1)CC2	-19.75
Cl.NC(=O)c1ccc(C2CCCNC2)nc1 (stereo not given)	6.817

Structure (SMILES)	Percent Effect [%]
O=C(NCc1ccccn1)[C@H]1COC[C@H]2CN(Cc3ccoc3)C[C@H]21.O=C(O)C(F)(F)F.O=C(O)C(F)(F)F	2.625
COc1cc(C(=O)Nc2cn[nH]c2)ccc1C	-19.45
CC(NC(=O)CCn1c(=O)oc2ccccc21)c1ccccn1 (stereo not given)	-6.717
Fc1ccc(CN2CCO[C@H]3[C@H](OCc4ccncc4)CC[C@@H]32)cc1.O=C(O)C(F)(F)F.O=C(O)C(F)(F)F	22.03
Cc1ccc(C(=O)N2CCC3(CC2)CC(c2cnn(C)c2)CO3)cn1.O=C(O)C(F)(F)F (stereo not given)	-3.038
O=C(O)C(F)(F)F.O=C(c1ccco1)N1CCO[C@@H]2CN(Cc3nccs3)CC[C@@H]2C1	4.898
O=S(=O)(NCCNc1cc(-n2cccn2)ncn1)c1cccs1	-0.2009
CC(C)c1noc(CS(=O)(=O)CC(=O)NCCOc2ccccc2)n1	41.58
Cc1cc(C(=O)N2CCN(c3nc4c(F)cccc4s3)CC2)no1	70.89
CCc1cc(NCCN2CCNC2=O)n2nc(C)c(C)c2n1	-8.001
CSc1[nH]nc(NC(=O)c2ccncc2)c1C#N	6.331
COc1cccc(C(=O)N2CCOC3(CCCN(C(C)=O)C3)C2)c1 (stereo not given)	5.566
CN(C)[C@@H]1CCN(C(=O)Cc2cccs2)[C@H]1Cc1cnn(C)c1.O=C(O)C(F)(F)F	5.582
O=C(O)C(F)(F)F.O=C(O)C(F)(F)F.c1cncc(C2COC3(CCN(Cc4nccs4)CC3)C2)c1 (stereo not given)	-9.404
CC(C)N(C)Cc1cnc2n1CCN(Cc1cccc(F)c1)C2.O=C(O)C(F)(F)F.O=C(O)C(F)(F)F	-5.438
COc1ccccc1C(N)CC(C)C (stereo not given)	-0.8675
CC(CCc1ccco1)NC(=O)Nc1cc(C(F)(F)F)c[nH]c1=O (stereo not given)	102.3
CCn1cc(N2Cc3nc(N(C)C)ncc3C2=O)cn1	8.315
CC(C)N(C)Cc1cncc2c1CCN(C1CCOCC1)C2.Cl.Cl.Cl	21.63
CCc1ccc(CN2CCc3ncnc(-c4cccnc4)c3CC2)o1.O=C(O)C(F)(F)F.O=C(O)C(F)(F)F	-16.65
CCc1n[nH]c(C(=O)NCCn2nccc2C)c1C	66.56
